# Test results from PubChem BioAssay AID1004 (SRMLSC, 2008).
# Values without a mark were called inactive. The source made the active and inactive calls.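 Rule for the calls: active = viability at 10 µM of 29.74% or lower, 3 SD below the compound median; inactive = the rest.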
# Experiment: viability of HCT116 lacking mutant beta-catenin – cell-based, DP diverse set, validation, pilot screen (AID 1004)
# Details: HCT116 (mutant beta-catenin deleted) viability, CellTiter-Glo, 60 h; at 10 µM; stronger effect = lower value
row,Compound,viability
1,C[C@H]1CCC/C=C/C2C[C@H](O)C[C@H]2[C@H](O)/C=C/C(=O)O1 (some centres undefined),40.4%
2,CCCC[C@H]1C(=O)O[C@H](C)[C@H](NC(=O)c2cccc(NC=O)c2OC)C(=O)O[C@@H](C)[C@@H]1OC(=O)CC(C)C,95.2%
3,CSC(=S)NCc1c[nH]c2ccccc12,95%
4,CCCN1CCC[C@@H]2Cc3cn[nH]c3C[C@H]21,103%
5,O[C@H]1[C@H](O)[C@@H](O)CN2CC[C@H](O)[C@H]12,95.4%
6,NCC(CC(=O)O)c1ccc(Cl)cc1 (centres undefined),103%
7,COC[C@H]1OC(=O)c2coc3c2[C@@]1(C)C1=C(C3=O)C2CCC(=O)[C@@]2(C)C[C@H]1OC(C)=O (some centres undefined),78.1%
8,CC1=C2[C@H]3OC(=O)[C@@H](C)[C@@H]3CC[C@@]2(C)C=CC1=O,98%
9,COC(=O)C(O)C(O)(CCC(C)C)C(=O)OC1C(OC)=CC23CCCN2CCc2cc4c(cc2C13)OCO4 (centres undefined),30%
10,COC1=C[C@@H]2[C@@H]3Cc4ccc(OC)c(O)c4[C@]2(CCN3C)CC1=O,96.9%
11,CCN1C[C@@]2(COC)C3[C@@H](OC)[C@H]4C1[C@@]3(C1C[C@]3(O)C(OC)[C@H](O)[C@@]4(OC(C)=O)C1[C@H]3OC(=O)c1ccccc1)[C@H](OC)C[C@H]2O (some centres undefined),99.8%
12,Nc1ccncc1,103%
13,CC(=O)O[C@H]1[C@H]2[C@@H](OC(=O)Cc3ccccc3)[C@@H](C)C[C@]2(OC(C)=O)C(=O)/C(C)=C/[C@@H]2[C@H](CC[C@@]13CO3)C2(C)C,89.4%
14,CN1C[C@H](CNC(=O)OCc2ccccc2)C[C@@H]2c3cccc4c3c(cn4C)C[C@H]21,80.4%
15,O=C1CCC[C@H]2[C@@H]3CCCN4CCC[C@H](CN12)[C@H]34,104%
16,N#Cc1nn(-c2c(Cl)cc(C(F)(F)F)cc2Cl)c(N)c1S(=O)C(F)(F)F (centres undefined),92.8%
17,CN(C)[C@@H]1C(=O)C(C(N)=O)=C(O)[C@@]2(O)C(=O)C3=C(O)c4c(O)cccc4[C@@](C)(O)C3CC12 (some centres undefined),98.3%

row,Compound,viability
1,CC(C)(C)[C@]1(O)C[C@@H]2OC(=O)CC23C(=O)O[C@@H]2OC(=O)[C@H](O)C231 (some centres undefined),93.5%
2,C[C@@H]1CC[C@H]2[C@@H](C)C(=O)O[C@@H]3OC4(C)CC[C@@H]1[C@]32OO4,100%
3,CC/C(=C(\c1ccccc1)c1ccc(OCCN(C)C)cc1)c1ccccc1,67.6%
4,C=C(C)[C@H]1CN[C@H](C(=O)O)[C@H]1CC(=O)O,94.1%
5,OCC1CCCN2CCCCC12 (centres undefined),99.4%
6,C[C@@H]1O[C@@H](OC2CC(O)C3(CO)C4C(CCC3(O)C2)C2(O)CCC(C3=CC(=O)OC3)C2(C)C[C@H]4O)[C@H](O)[C@H](O)[C@H]1O (some centres undefined),128%
7,C=CCN1CC[C@]23c4c5ccc(O)c4O[C@H]2C(=O)CC[C@@]3(O)[C@H]1C5,96.6%
8,CCCCCCCCCCCCCC(=O)O[C@@H]1[C@@H](C)[C@@]2(O)[C@@H](C=C(CO)C[C@]3(O)C(=O)C(C)=C[C@@H]23)[C@@H]2C(C)(C)[C@]12OC(C)=O,82.7%
9,N#CC(C#N)=Cc1cc(O)c(O)c([N+](=O)[O-])c1,101%
10,C[C@]12CC[C@@H](O)C[C@@H]1CC[C@@H]1[C@@H]2CC[C@]2(C)C(=O)CC[C@@H]12,98.5%
11,N#CC(C#N)=Cc1ccc([N+](=O)[O-])c(O)c1,97.9%
12,O=C1C=CC(=O)C(Cl)=C1,101%
13,NCCc1c[nH]c2ccc(O)cc12,100%
14,CNc1ccc2oc(C[C@@H]3OC4(CC[C@@H]3C)O[C@H](C(C)C(=O)c3ccc[nH]3)[C@H](C)C[C@H]4C)nc2c1C(=O)O (some centres undefined),9.98% (active)
15,CC[C@@]1(O)C(=O)OCc2c1cc1n(c2=O)-c2cc3ccccc3nc2C1,24.3% (active)
16,O=C1C=C2C=C[C@@H]3C[C@@]2(O1)[C@H]1CCCCN31,86%
17,CC(C)c1cc2c(c(O)c1O)[C@@]1(C(=O)O)CCCC(C)(C)[C@@H]1CC2,103%
